Experimental data reported in ChEMBL document CHEMBL4513216, “Probing the Open Global Health Chemical Diversity Library for Multistage-Active Starting Points for Next-Generation Antimalarials” (ACS Infect Dis, 2020).
Screen size: about 69,000 compounds; about 8,600 (12%) showed an effect of 50% or more. The entries come from a sample that favours strong results as a whole.

test system: Plasmodium berghei; assay: Screen against P. berghei liver stage (PbLuc), transformed with Luciferase, at 10uM; assay type: functional, HepG2; details: tested at 10 uM

| Structure (SMILES) | INHIBITION [%] |
| --- | --- |
| Cc1cc(CN2CCOC(CNc3cccnn3)C2)on1 (stereo not given) | 2.3 |
| CCn1ncc(CN2C[C@@H]3CCCN3C[C@H]2CCSC)c1C | 2.71 |
| Cc1nc(N2CCCC2)nc2c1CCN(C(=O)CN(C)C)CC2 | 20.1 |
| Cc1nn(C)c2ncc(C(=O)N3CCNC(=O)C3)cc12 | 1.86 |
| CCn1ccnc1CN1CCN(c2nc(C)cc(OC)n2)CC1 | 78.3 |
| CCN1C[C@H]2C3(CCN(S(=O)(=O)CC)CC3)CC[C@@]2(C(=O)N(C)C)C1 | 13.7 |
| CCc1nnc(Nc2cccc(C3CCN(C(=O)CO)CC3)n2)s1 | 11.1 |
| CSCc1ccc(N(C)CC2CCCN(C(C)C)C2)nc1 (stereo not given) | -43.1 |
| CC(=O)N1CCc2c(nc(-c3cccnc3)nc2N(C)CC(O)CO)C1 (stereo not given) | -31.4 |
| FC(F)(F)c1ccc2nc([C@H]3CCN(C4CCOCC4)C3)[nH]c2c1 | 53 |
| COCC(=O)NC1CCN(c2cccc(OC(F)(F)F)c2)C1=O (stereo not given) | 42.3 |
| CC(C)c1nnc2n1CCN(CC(=O)N1CCc3sccc3C1)C2 | -12.915 |
| OC(CNCCn1cccn1)c1ccc(Br)cc1 (stereo not given) | 25.6 |
| Cc1ccc(N2CCC3(CCN(Cc4csc(C)n4)C3=O)C2)nn1 (stereo not given) | 47.5 |
| CC(=O)N(Cc1ncc(C)o1)C1CCN(Cc2cccnc2)C1 (stereo not given) | 31.9 |
| Cc1cccc(CN2C(=O)CC[C@@H]3[C@H]2CCN3C(=O)c2ccsc2)n1 | 14.8 |
| O=C(NCCCC(=O)N1CCN(CC2CC2)c2ccccc21)C1CC1 | 22.8 |
| CN(C)c1ncnc2c1CCN(CC1CCCC1)CC2 | 38.1 |
| O=S(=O)(c1cc(F)cc(F)c1)N1CCC(Oc2ccc(Cl)cn2)CC1 | 35.8 |
| CC(C)C(=O)NCc1ccnc(Oc2ccc(F)cc2)c1 | 32.5 |
| CCN(CC)CC(=O)N1CCN(CCCc2ccncc2)CC1 | 66.5 |
| Cc1ccc(CN2CCN(C3CCCC3)CC2CCO)o1 (stereo not given) | 50.9 |
| CC(OCc1ccccc1)C(=O)NCc1ccc(N(C)C)cc1 (stereo not given) | 33.3 |
| COCCN1C[C@@H]2CC[C@H]1CN(C(=O)CCc1c(C)nn(C)c1C)C2 | 27.5 |
| COCC(=O)N1CCC2(CCC2NS(=O)(=O)c2ccccc2)CC1 (stereo not given) | 64.5 |
| CSCC(CCO)NC(=O)Nc1cc(C)ccc1C (stereo not given) | 40.9 |
| CN(Cc1cn2c(n1)CN(c1ncc(F)cn1)CC2)Cc1ccco1 | 22.7 |

| Structure (SMILES) | INHIBITION [%] |
| --- | --- |
| Cc1cnc(N2CC3(CCN(S(=O)(=O)C4CC4)C3)C2)nc1 | 40.3 |
| O=C1CC(c2ccc(C(F)(F)F)cc2)c2snc(C(=O)O)c2N1 (stereo not given) | 42.4 |
| COCCNC(=O)Nc1ccc(-c2nc(C(C)C)no2)cc1 | -36.4 |
| O=C(O)c1cc2c(nc1-c1ccncc1)CCN(C1CCOC1)CC2 (stereo not given) | -28.2 |
| O=c1cc(-c2ccc(F)cc2)nc2n1CCCCC2 | 7.25 |
| O=C(c1ccncc1)N1CCc2c(COCC3CC3)cncc2C1 | -1.55 |
| Cc1noc(C)c1CC(=O)NCc1ccnc(OCC(F)(F)F)c1 | -9.535 |
| O=C(COCC1CC[C@H]2[C@H](CCN2c2ncccn2)O1)N1CCCC1 (stereo not given in full) | 7.31 |
| Cc1cccn2cc(C[S+]([O-])Cc3noc(C(C)C)n3)nc12 (stereo not given) | -9.51 |
| Cn1nc2c(cc1=O)CN(Cc1coc(-c3ccc(F)cc3)n1)CC2 | -0.113 |
| CCc1cnc(C)nc1N1CCC(Cc2cccc(C(=O)O)c2)C1 (stereo not given) | 47.2 |
| Cc1nnc(C(C)Nc2cccc(COCCOC(C)C)c2)o1 (stereo not given) | 21.5 |
| N#Cc1ccc(CNC(=O)NC2CCN(CC(F)F)CC2)cc1 | 26.1 |
| Cc1nc(CN2CCCC(N(C)Cc3nc(C)c(C)o3)C2)no1 (stereo not given) | -31.8 |
| CC(C)c1ccc(OCn2ccc(C(=O)N3CCCC3)n2)cc1 | 83.4 |
| Cc1noc(C)c1CN1CCC2(CC1)CN(c1ccccn1)CCO2 | -40.4 |
| CC(=O)Nc1nc(C(=O)Nc2ccc(N3CCCCC3)nc2)cs1 | 78.1 |
| Cc1cnn(CC2CCCN2Cc2cc(=O)n3cccc(C)c3n2)c1 (stereo not given) | 42.9 |
| COc1ccccc1-n1nc(-c2ccco2)n(CC(N)=O)c1=O | 30.9 |
| CCCn1nc2c(cc1=O)CN(Cc1nc(-c3ccco3)no1)CC2 | 20.8 |
| Cc1ccc(OCCCNC(=O)C(C)Sc2nncn2C)cc1 (stereo not given) | 50.8 |
| CCN1CCOCC2(CCCN(C(=O)c3ccncc3F)C2)C1 (stereo not given) | 27.2 |
| O=C(NCc1cccnc1)C1CN(c2cnc3ccccc3n2)CCN1 (stereo not given) | 37.8 |
| CCOCc1ccc(NC(=O)N2CCCC2c2nncn2C)cc1 (stereo not given) | 43.7 |
| O=C(c1ccncc1)N1CCC2(CC1)C(=O)Nc1ccccc12 | -16.9 |
| CCS(=O)(=O)N1C[C@H]2CN(Cc3cccc(F)c3)C(=O)[C@H]2C1 | 3.58 |
| Cc1ccccc1-c1noc(CN2CC(n3cccn3)C2)n1 | -33.7 |

| Structure (SMILES) | INHIBITION [%] |
| --- | --- |
| Cc1nn(C)c2c(=O)n(C(C)C)c(NCCc3ccccc3)nc12 | 87.2 |
| O=C(c1ccncc1)N1CCCC2(CCN(c3cccnc3)C2=O)C1 (stereo not given) | -7.7 |
| Cc1cnc(CC2COCCN(C(=O)c3cncnc3)C2)cn1 (stereo not given) | -13.2 |
| O=C(C1CCC1)N1CCCC(c2ccnc(Nc3cnccn3)n2)C1 (stereo not given) | -14.1 |
| Cc1c(-c2ccccc2)ncn1CC(c1cccnc1)N1CCOCC1 (stereo not given) | 37.2 |
| O=C(NC[C@]1(O)CCN(Cc2ccsc2)C[C@H]1O)c1c[nH]cn1 | -0.275 |
| CCc1nc(C2CCCN2Cc2nnc(CC)o2)no1 (stereo not given) | -0.219 |
| CCC(NC(=O)NCC(=O)Nc1ccc(F)cc1)c1ccncc1 (stereo not given) | 58.3 |
| CN(C)c1nc2c(c(N(C)Cc3n[nH]c4c3CCCCC4)n1)CCNC2 | 26.8 |
| CN(C)CCCNC(=O)c1cc(-c2ccc3c(c2)CCO3)n[nH]1 | 54.5 |
| CNc1cc(-c2cc(OC)c(OC)c(OC)c2)ncn1 | 27.8 |
| Cc1noc(C)c1CN(C)Cc1csc(-c2ccc(F)cc2)n1 | 77.4 |
| CCc1nc(C2CCCN2Cc2nc(C3CC3)no2)no1 (stereo not given) | -34.9 |
| CS(=O)(=O)N1Cc2cnn(CC3CC3)c2C(COCC2CC2)C1 (stereo not given) | 53.4 |
| Cc1ccoc1C(=O)N1C[C@H](OCc2cccnc2)[C@H]2OCCC[C@H]21 | 33.4 |
| CN1CC(=O)N(c2cnn(C)c2)CC12CCN(C(=O)c1ccsc1)C2 (stereo not given) | 51.7 |
| Cc1cccc(CN2CCc3ncnc(N4CCOCC4)c3CC2)n1 | -9.86 |
| CCOC(=O)C(C)Nc1cccc(COCc2ccco2)c1 (stereo not given) | 12.1 |
| CC(C)c1nc(CNC2CCN(C(=O)OC(C)(C)C)CC2)cs1 | 47 |
| CCc1noc(CS(=O)(=O)Cc2nc(Cc3ccccc3)no2)n1 | 25.5 |
| COCC1c2c(cnn2CC2CC2)CCN1Cc1cccs1 (stereo not given) | -0.912 |
| CCn1ccc(NC(=O)CN2C(=O)C(C)(C)c3ccccc32)n1 | 23.1 |
| Cc1cc(C)n(C2=NC(NCCC(C)C)c3c(sc4c3CCCC4)N2)n1 (stereo not given) | 90.5 |
| Cc1nnc(C(NS(=O)(=O)c2cc(C)c(F)cc2F)C(C)C)[nH]1 (stereo not given) | 38.9 |
| COc1ccc(CCNC(=O)CN2CCCC2c2noc(C)n2)cc1 (stereo not given) | -3.2 |
| Cn1cc(CN2CC[C@H]3O[C@H](C(=O)Nc4cnccn4)CC[C@H]32)cn1 | 30.3 |
| Cc1nc[nH]c1-c1nccn1CCN1CCCOC1=O | 39.6 |

| Structure (SMILES) | INHIBITION [%] |
| --- | --- |
| Cc1cccc(C2(NC(=O)CCCn3cncn3)CCCC2)c1 | 57.3 |
| Cc1ncsc1C(=O)N(C)Cc1ccccc1 | -15.75 |
| COC(=O)C(NC(=O)c1ccc(C)cc1C)c1cccnc1 (stereo not given) | 42.4 |
| Cc1cc(CNCC2(O)CCOCC2)ccc1Br | 54.4 |
| Cc1nn(C(C)C)cc1S(=O)(=O)N(C)Cc1nonc1C | 11.8 |
| Cc1ccc(N2CCC3(CC2)CC(OCC(C)C)C3)nn1 | 31.2 |
| Cc1cc(=O)n2nc(Oc3cccc(I)c3)sc2n1 | 35.7 |
| O=C1NCC2(CCCN(C(=O)c3ccc4c(c3)CCCO4)CC2)O1 (stereo not given) | 38.3 |
| CC(C)(C)n1cc(C(=O)N2CCN(Cc3ccncc3)CC2)cn1 | 24.15 |
| COc1cccc(-c2n[nH]cc2CNC2CCN(C3CC3)CC2)c1 | 3.46 |
| CC(C)NC(=O)Cn1cc(-c2ccccc2)ncc1=O | 12.9 |
| COc1cccc(C2CCN2C(=O)c2cnccn2)c1 (stereo not given) | -3.81 |
| Cc1ccc(C(=O)N2C[C@H]3CCC[C@@]3(COCC3CCOCC3)C2)o1 | 62.5 |
| CC(NCC(=O)N(C)C1CC1)c1ccc(S(C)(=O)=O)c(F)c1 (stereo not given) | 34.7 |
| CC(CN1CCOCC1)OC(=O)c1ccccc1Cl (stereo not given) | 35.8 |
| CC(c1ccco1)N(C)Cc1nc2c(cnn2C)c(=O)[nH]1 (stereo not given) | 66.8 |
| O=C(NCCCC(=O)N1Cc2ccccc2C1)NCc1cccnc1 | 66.3 |
| CCOc1ncccc1NC(=O)N1CCCCCC1 | 22.3 |
| CCOc1c(C(N)=O)cn(C)c1-c1nc2cc(NC(C)=O)ccc2n1C | 44.3 |
| CC(=O)c1ccc(NC(=O)C(C)Cn2cc(Br)cn2)cc1 (stereo not given) | -37.6 |
| Cc1ccc(O)c(CN2CCCCC2CCN2CCOCC2)c1 (stereo not given) | 30.3 |
| COc1ccc(CC2CN(C(=O)c3ocnc3C)CCO2)cc1 (stereo not given) | 46.4 |
| CN1CCOC(CNC(=O)C2(c3ccccc3)CCC2)C1 (stereo not given) | 57.4 |
| COc1ccccc1C(O)CNc1c(C#N)c(=O)n(C)c(=O)n1C (stereo not given) | 46.2 |
